Sampled rows, rich in hits. Any-hit rate of the full collection: about 19%.
VP16 counter: Gal4-VP16 reporter inhibition counter-screen; Drosophila S2 Gal4-VP16 UAS-luciferase, luminescence, 20 h; Potency, µM (doses to about 53.6 µM), without a hit: top-dose activity, negative = inhibition, usual class: inhibitors; actives 3.5% (n = 310,000);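 further: Gal4-VP16 expression switched on by copper sulfate through the metallothionein promoter; nearly all actives have a fitted effect of over 50% in size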
DT40 TDP1 CPT: DT40-hTDP1 cell growth loss with CPT; actives 12% (n = 420,000); Potency, µM (titrated, usually from 46.2 µM), inactives show at the highest dose activity change, negative = growth inhibition, most hits filed as inhibitors; AID 686979; chicken DT40 Tdp1-/-;hTDP1 cells + 20 nM CPT, ATP luminescence, 48 h; further: nearly all actives have a fitted effect of over 55% in size
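Chicken DT40 Tdp1-/- cells stably complemented with human TDP1 were seeded at 400 cells/well in medium containing 20 nM camptothecin, exposed to pin-transferred compounds, and grown at 37 °C for at least 48 hr. Viability was read as ATP luminescence.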
RORgamma inh: inhibitors of mouse ROR gamma transcriptional activity. P51450. Drosophila S2 Gal4-RORgamma UAS-luciferase reporter, 20 h. Potency, µM (top dose mostly 53.6 µM), for inactives: top-dose activity change, negative = inhibition, most hits filed as inhibitors. actives 5.4% (n = 310,000). AID 2551; further: nearly all actives have a fitted effect of over 60% in size
Target sequence (P51450 whole entry, looked up, the tested form may be a part): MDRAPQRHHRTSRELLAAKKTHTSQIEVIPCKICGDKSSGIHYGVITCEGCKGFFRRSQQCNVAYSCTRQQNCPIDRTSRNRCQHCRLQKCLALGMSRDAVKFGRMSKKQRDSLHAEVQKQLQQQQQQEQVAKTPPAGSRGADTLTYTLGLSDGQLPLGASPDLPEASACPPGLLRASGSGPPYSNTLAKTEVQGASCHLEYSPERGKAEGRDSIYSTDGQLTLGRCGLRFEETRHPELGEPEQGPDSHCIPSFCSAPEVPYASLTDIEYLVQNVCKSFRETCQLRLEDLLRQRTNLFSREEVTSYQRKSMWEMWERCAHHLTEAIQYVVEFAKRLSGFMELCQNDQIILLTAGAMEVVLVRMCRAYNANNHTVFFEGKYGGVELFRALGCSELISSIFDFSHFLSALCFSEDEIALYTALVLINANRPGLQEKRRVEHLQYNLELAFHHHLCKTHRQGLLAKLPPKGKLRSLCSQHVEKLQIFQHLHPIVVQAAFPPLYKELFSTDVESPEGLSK
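Stably transfected Drosophila Schneider cells are the test system, with ROR gamma fused to Gal4 and luciferase under UAS control; luminescence is read after 20 hr of 700 uM copper sulfate induction at ambient temperature.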
TDP1 cell noCPT: qHTS for Inhibitors of human tyrosyl-DNA phosphodiesterase 1 (TDP1): qHTS in cells in absence of CPT. AID 686978, 2013. actives 15% (n = 420,000). Potency, µM (highest dose often 46.2 µM), for inactives: at the highest dose activity change, negative = growth inhibition, usual class: inhibitors. DT40 Tdp1-/- hTDP1 cells, no CPT, ATP luminescence, 48 h; further: nearly all actives have a fitted effect of over 55% in size
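Seeded 400 DT40-hTDP1 cells/well (vehicle DMSO, no 20 nM CPT); pinned compounds; ≥48 hr at 37 °C; CellTiter-Glo luminescence as viability measure.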
TDP1 block: blocks human tyrosyl-DNA phosphodiesterase 1. Q9NUW8. recombinant TDP1, AlphaScreen DNA substrate cleavage. Potency, µM (highest dose often 130 µM), without a hit: top-dose activity change, negative = inhibition, actives largely listed as inhibitors. actives 0.28% (n = 350,000). AID 485290; further: nearly all actives have a fitted effect of over 40% in size
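Steps: enzyme plus compound, 15 min RT; add biotin/phosphotyrosine-FITC oligonucleotide (15 nM final), react 5 min; add donor/acceptor beads (10 ug/ml final), 10 min; read AlphaScreen. Tdp1 at 1 nM final.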
Active calls of the source: *; [ ] = another dose, or the depositor's remark. The call rests on the fitted dose curve; in most records, active means well fitted curve in the direction sought with a large enough effect; inconclusive means small, poorly fitted or top-dose-only effect, or another doubt; inactive means no such curve, though single readings can be large; an effect the other way counts as inactive or inconclusive. On the % scale 0 is the no-effect control and ±100 the full control effect; potency means the concentration at half of the fitted maximal effect.

CCCCC(CC)CNC(=O)CCCn1c(=O)[nH]c2ccsc2c1=O (stereo not given) was read as DT40 TDP1 CPT 14.6µM*, TDP1 cell noCPT inconclusive and TDP1 block 5.9%.
Screening Brc1ccccc1/C=N/Nc1ccc2ccccc2n1 returned VP16 counter 8.91µM*, DT40 TDP1 CPT inconclusive, RORgamma inh 0.316µM*, TDP1 cell noCPT 16.4µM* and TDP1 block 2.6%.
For CCOC(=O)c1c(NC(=O)c2cccs2)sc2c1CC(C)(C)OC2 the results were VP16 counter -15.9%, DT40 TDP1 CPT inconclusive, RORgamma inh 8.1%[10 µM] and TDP1 cell noCPT 25.9µM*.
`Cc1ccc(S(C)(=O)=O)cc1C(=O)Nc1cccc(S(=O)(=O)N2CCCCCC2)c1` gave DT40 TDP1 CPT inconclusive, TDP1 cell noCPT -5.8% and TDP1 block -0.9%[56.1 µM].
Screening O=C(CC(Nc1ccc(Cl)cc1)C(=O)O)c1ccccc1 (stereo not given) returned VP16 counter 5.01µM*, DT40 TDP1 CPT 20.6µM*, RORgamma inh 5.01µM*, TDP1 cell noCPT -26.4% and TDP1 block 5.0%.
O=C(NCCc1csc(-c2cccc(F)c2)n1)C(=O)Nc1cc(F)ccc1F was read as DT40 TDP1 CPT -14.0%, TDP1 cell noCPT -16.2% and TDP1 block 3.0%.
For COc1ccc(CCNC(=O)c2cc3cc(F)ccc3nc2C)cc1OC the results were DT40 TDP1 CPT 20.6µM* and TDP1 cell noCPT 9.2µM*.
CCn1c(=O)c2sccc2n2c(CCCC(=O)NCCc3ccc(S(N)(=O)=O)cc3)nnc12 was read as VP16 counter -2.4%, DT40 TDP1 CPT 2.9%, RORgamma inh -13.2%, TDP1 cell noCPT 0.9% and TDP1 block 1.2%.
Screening CCN1C(C(=O)c2ccccc2)=C(OC(=O)c2ccccc2OC)c2ccccc2S1(=O)=O returned DT40 TDP1 CPT 4.61µM* and TDP1 cell noCPT 3.26µM*.
Screening Cc1cc(C(=O)N/N=C/C(Cl)=C/c2ccccc2)c(C)o1 returned VP16 counter 12.6µM*, DT40 TDP1 CPT 29.1µM*, RORgamma inh -10.5%, TDP1 cell noCPT 20.6µM* and TDP1 block 3.7%.
`O=C(Nc1ccc(Br)cc1)c1cccc(N2C(=O)C3C4C=CC(C4)C3C2=O)c1` (stereo not given) gave DT40 TDP1 CPT 23.1µM*, TDP1 cell noCPT inconclusive and TDP1 block 2.8%.
Screening C=CCC[C@H](Cc1ccc(F)cc1)C(=O)OC[C@@H](C)NC(=O)[C@H](CC=C)CC(=O)NCCO returned DT40 TDP1 CPT -23.4%, TDP1 cell noCPT inconclusive and TDP1 block 2.5%.
For Cc1nc2cc(-c3ccccc3)[nH]n2c(=O)c1C the results were VP16 counter -15.7%, DT40 TDP1 CPT inconclusive, RORgamma inh inconclusive, TDP1 cell noCPT inconclusive and TDP1 block 3.2%.
For O=C(O)c1ccc(Cl)c(S(=O)(=O)N2CCCC2)c1 the results were VP16 counter 0.9%, DT40 TDP1 CPT 11.5%, RORgamma inh -25.4%, TDP1 cell noCPT 8.8% and TDP1 block 50.1µM*.
For CN=c1scc(C)n1/N=C/c1cc(Br)c(O)c(Br)c1 the results were VP16 counter -0.4%, DT40 TDP1 CPT 3.9%, RORgamma inh 3.7%, TDP1 cell noCPT -24.1% and TDP1 block 6.5%.
For Cc1cccc2c1-c1sc(C(=O)Nc3ccccc3C(N)=O)cc1CO2 the results were DT40 TDP1 CPT -28.4%, TDP1 cell noCPT inconclusive and TDP1 block -2.9%.
CC1CCc2nc(NC(=O)CSc3nc4ccccc4o3)sc2C1 (stereo not given) was read as VP16 counter inconclusive, DT40 TDP1 CPT inconclusive, RORgamma inh inconclusive, TDP1 cell noCPT 18.4µM* and TDP1 block 3.3%.
CCOc1ccc(Cl)cc1-c1cc(C(=O)NCCc2ccncc2)[nH]n1 was read as DT40 TDP1 CPT -103.4% and TDP1 cell noCPT -103.8%.
Screening COc1ccc(C(=O)Nc2nc3n(n2)C(c2ccc(Cl)cc2)C=C(c2ccccc2)N3)cc1OC (stereo not given) returned DT40 TDP1 CPT 14.6µM*, TDP1 cell noCPT 14.6µM* and TDP1 block 6.3%.
`COC(=O)c1ccc(NC(=O)CN2CCN(S(=O)(=O)c3ccc(Br)cc3)CC2)cc1` gave VP16 counter 0.4%, DT40 TDP1 CPT inconclusive, RORgamma inh 22.0%, TDP1 cell noCPT 18.4µM* and TDP1 block 4.3%.
Screening O=C(CSc1nc2ncc(Cl)cc2[nH]1)Nc1ccccc1-c1ccccc1 returned VP16 counter -8.2%, DT40 TDP1 CPT inconclusive, RORgamma inh -29.3%, TDP1 cell noCPT inconclusive and TDP1 block 2.5%.
Screening CCOC(=O)c1c(-c2ccc(OC)cc2)csc1/N=C/N(C)C returned VP16 counter 0.0%, DT40 TDP1 CPT -17.6%, RORgamma inh 6.8%, TDP1 cell noCPT 25.9µM* and TDP1 block 3.5%.
Screening COC(=O)c1cn(C(=O)c2ccc(C)c(C)c2)c2ccccc12 returned VP16 counter inconclusive, DT40 TDP1 CPT inconclusive, RORgamma inh -1.0%, TDP1 cell noCPT 20.6µM* and TDP1 block 2.7%.
`CC(C(=O)NCC1CCCCC1)N(C)CC(=O)Nc1ccc(N2CCOCC2)cc1` (stereo not given) gave VP16 counter -2.9%[10 µM], DT40 TDP1 CPT 5.6%, RORgamma inh 4.1%, TDP1 cell noCPT -9.9% and TDP1 block 0.0%.
CCCc1c(-c2ccccc2)ncn1Cc1ccccc1OC was read as DT40 TDP1 CPT 7.31µM* and TDP1 cell noCPT 5.8µM*.
Screening S=C(NCc1ccco1)Nc1cc(-c2ccccc2)[nH]n1 returned VP16 counter inconclusive, DT40 TDP1 CPT 11.6%, RORgamma inh 6.31µM*, TDP1 cell noCPT inconclusive and TDP1 block 8.2%.
`CCOC(=O)N1CC(=O)Nc2ccc(Br)cc2C1c1ccccc1` (stereo not given) gave VP16 counter 1.7%, DT40 TDP1 CPT inconclusive, RORgamma inh 20.3% and TDP1 cell noCPT -23.7%.
